Test results reported in article PMC5540273 (PLoS ONE, 2017).

test system: CDC2L2; settings: concentration: 1 μM, replicates: in singlicate; n = 1
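Further: KINOMEscan kinase panel screen.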

Q: How did the “%Inh” value turn out when `O=C(Nc1n[nH]c2nc(-c3ccccc3O)ccc12)C1CC1` [SB-711880] was run?
A: The value was 0%.

Q: With `N#CC1(c2cccc(C(=O)Nc3cccc(Oc4ccc5nc(NC(=O)C6CC6)sc5n4)c3)c2)CC1` as the compound, how does the “%Inh” value read?
A: Its value is 0%.

Q: How did the “%Inh” value turn out when `Cl.Cl.NCC(NC(=O)c1cc(-c2cccnc2)c(-c2ccnc3[nH]ccc23)s1)c1ccccc1` (stereo not shown) [GSK1323434] was run?
A: The value was 9%.

Q: Which “%Inh” value does the source give for `COc1cccc(C2=C(Nc3cccc(O)c3)C(=O)NC2=O)c1` [SB-390771] here?
A: Its value is 15%.

Q: How did the “%Inh” value turn out when `Fc1cc(Cl)ccc1Nc1ccnc2cc(-c3ccc(CN4CCSCC4)o3)ccc12` [GW560106] was run?
A: The value was 0%.

Q: For `O=C(O)C(F)(F)F.O=c1[nH]ccc2nc(N[C@@H]3CCNC3)nc(Nc3ccc4c(c3)S(=O)(=O)CC4)c12` [GSK2181306], which “%Inh” value is on record?
A: Its value is 0%.

Q: For `Cc1ccccc1CC(=O)N1CCc2cc(-c3cn(C)c4ncnc(N)c34)ccc21` [GSK2603346], which “%Inh” value is on record?
A: Its value is 3%.

Q: For `O=C(Nc1n[nH]c2nc(-c3ccccc3)ccc12)C1CC1` [SB-708999], which “%Inh” value is on record?
A: The value was 0%.

Q: Which “%Inh” value does the source give for `CN(c1ccc(NC(=O)Nc2cccc(Cl)c2)cc1)c1ccnc(N)n1.Cl` [GW830707] here?
A: Its value is 12%.

Q: `CN(C)CCOc1ccc(-c2cc(-c3ccc(Cl)c(O)c3)c(-c3ccncc3)[nH]2)cc1.Cl.Cl` [SB-684387] was tested. Which “%Inh” value did it give?
A: Its value is 14%.

Q: How did the “%Inh” value turn out when `Cc1ccc(Nc2ccnc(Nc3ccc(C)c(F)c3)n2)cc1O.Cl` [GW582868] was run?
A: The value was 0%.

Q: Which “%Inh” value does the source give for `CN(c1ccc(NC(=O)N2CCN(CCCN3CCOCC3)CC2)cc1)c1ccnc(Nc2ccc(CS(C)(=O)=O)cc2)n1.Cl` [GW830899] here?
A: The value was 1%.

Q: For `Nc1ncnc2scc(-c3ccc(NC(=O)Cc4cc(F)ccc4F)cc3)c12.O=C(O)C(F)(F)F` [SB-731254-M], which “%Inh” value is on record?
A: The value was 36%.

Q: `CC(C)c1nc(-c2cccc(NS(=O)(=O)c3c(F)cccc3F)c2)c(-c2ccnc(Nc3ccc(N4CCOCC4)nc3)n2)s1.Cl` [GSK1723980] was tested. Which “%Inh” value did it give?
A: Its value is 0%.

Q: `Cl.N#CCc1ccc(Nc2nccc(Nc3ccc(Oc4ccccc4)cc3)n2)cc1` [GW639905] was tested. Which “%Inh” value did it give?
A: The value was 1%.

Q: Which “%Inh” value does the source give for `CNc1nccc(-c2ccc3c(N)n[nH]c3c2)n1` [GSK2206003] here?
A: The value was 17%.

Q: `COC(=O)Nc1nc2ccc(Oc3ccc(NC(=O)Nc4cc(C(F)(F)F)ccc4F)cc3)cc2[nH]1.Cl` [GW654607] was tested. Which “%Inh” value did it give?
A: The value was 4%.

Q: How did the “%Inh” value turn out when `O=C(O)C(F)(F)F.O=c1[nH]ccc2nc(N[C@@H]3CCNC3)nc(Nc3cc(Cl)cc(Cl)c3)c12` [GSK2188764] was run?
A: Its value is 24%.

Q: Which “%Inh” value does the source give for `Cl.O=C(Nc1ccc(Oc2ccc3[nH]c(NC(=O)c4ccco4)nc3c2)cc1)Nc1cc(C(F)(F)F)ccc1F` [GW683134] here?
A: Its value is 1%.

Q: For `c1ccc(Oc2ccc(Nc3ccnc4cc(-c5ccc(CN6CCCCC6)o5)ccc34)cc2)nc1` [GW567143], which “%Inh” value is on record?
A: Its value is 9%.

Q: For `NCCC(NC(=O)c1cc(Br)c(-c2ccnc3[nH]ccc23)s1)c1ccccc1.O=C(O)C(F)(F)F.O=C(O)C(F)(F)F` (stereo not shown) [GSK1307810], which “%Inh” value is on record?
A: The value was 6%.

Q: With `COc1ccc(NC(=O)c2ccoc2)cc1-c1ccc(C(=O)NCC2CC2)cc1` [GW810437] as the compound, how does the “%Inh” value read?
A: Its value is 6%.

Q: With `CCn1c(-c2nonc2N)nc2c(-c3ccccc3)ncc(OCCCN)c21.O=C(O)C(F)(F)F.O=C(O)C(F)(F)F` [GSK260205] as the compound, how does the “%Inh” value read?
A: The value was 0%.

Q: How did the “%Inh” value turn out when `CS(=O)(=O)c1cccc(CNc2nc(Nc3ccc4c(c3)CCC(=O)N4)ncc2C(F)(F)F)c1` was run?
A: Its value is 0%.

Q: `O=C(Nc1c(F)cccc1F)c1cc(C(=O)c2ccccc2F)c[nH]1` [GSK1326180] was tested. Which “%Inh” value did it give?
A: The value was 0%.

Q: For `O=C(Nc1n[nH]c2nc(-c3cccc(O)c3)ccc12)C1CC1` [SB-711805], which “%Inh” value is on record?
A: The value was 0%.

Q: How did the “%Inh” value turn out when `Cc1ccc(O)cc1Nc1ccnc2ccc(C(C)(C)C)cc12` [GW856805] was run?
A: Its value is 15%.

Q: `Cc1cccc(Nc2nc(NCCN)ncc2C(N)=O)c1` [GSK1292139] was tested. Which “%Inh” value did it give?
A: The value was 18%.

Q: With `Cn1cc(-c2ccc3c(c2)CCN3C(=O)Cc2cc(F)cc(C(F)(F)F)c2)c2c(N)ncnc21` [GSK2635225] as the compound, how does the “%Inh” value read?
A: The value was 24%.

Q: For `Cn1cc(-c2cnc(N)c3c(-c4ccc5c(c4)CCN5C(=O)Cc4ccccc4)csc23)cn1` [GSK2593074], which “%Inh” value is on record?
A: The value was 1%.

Q: With `CC(C)c1nc(-c2ccc(F)c(NS(=O)(=O)c3c(F)cccc3F)c2)c(-c2ccnc(Nc3ccc(N4CCOCC4)nc3)n2)s1` [GSK1804250] as the compound, how does the “%Inh” value read?
A: Its value is 0%.

Q: How did the “%Inh” value turn out when `CC(C)NCC(Cc1ccccc1)NC(=O)c1cc(Br)c(-c2ccnc3[nH]ccc23)s1.Cl.Cl` (stereo not shown) [GSK1383281] was run?
A: Its value is 39%.

Q: How did the “%Inh” value turn out when `COc1cccc(CC(=O)N2CCc3cc(-c4cn(C)c5ncnc(N)c45)ccc32)c1` [GSK2608899] was run?
A: The value was 8%.

Q: How did the “%Inh” value turn out when `N#Cc1cnc2cc(-c3cnc(CNCCN4CCOCC4)s3)ccc2c1Nc1ccc(Oc2ccccc2)cc1` [GW664114] was run?
A: Its value is 6%.

Q: Which “%Inh” value does the source give for `COc1cccc2c(-c3ccncc3)c(-c3ccc(F)cc3)nn12` [GW468513] here?
A: The value was 4%.

Q: With `COc1cccc(NC(=O)NCCNc2ccnc(Nc3ccc(F)cc3)n2)c1` [GSK1379879] as the compound, how does the “%Inh” value read?
A: Its value is 27%.

Q: How did the “%Inh” value turn out when `Nc1ncc(-c2ccc3nccc(-c4ccncc4)c3c2)cc1S(=O)(=O)N1CCCCC1` [GSK1693850] was run?
A: The value was 21%.
